Hits are enriched below; roughly 3% of the tested compounds scored in any of these assays.
SARS PLP yeast: SARS-CoV PLP inhibition in yeast; S. cerevisiae expressing SARS-CoV PLpro, growth rescue; Potency, µM (series often up to 32.9 µM), for the others: top-dose activity, positive = growth rescue, usual class: activators; hit rate 0.19% among 330,000; calls by dose curve; note: 0% is about no effect; nearly all actives have a fitted effect of over 55% in size
Sm TGR block: blocks Schistosoma mansoni thioredoxin glutathione reductase; hit rate 3% among 360,000; AID 485364; purified TGR, DTNB reduction, TNB absorbance 405 nm; Q962Y6; Potency, µM (series often up to 114 µM), without a hit: at the highest dose activity change, negative = inhibition, usual class: inhibitors; active = well fitted inhibition curve with a large enough effect; inconclusive = small, poorly fitted or top-dose-only effect; inactive = no such curve, though single readings can be large or run the other way; note: % is set by controls: 0 for no effect and ±100 for the full control effect; nearly all actives have a fitted effect of over 60% in size
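TGR 20 nM + NADPH 100 uM (dispensed conc.), cpd preinc 15 min RT; start with NADPH (500 uM addition) then DTNB (15 mM addition). Kinetic TNB absorbance, 405 nm filter. Four-parameter Hill fit across titration.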
Starred values were filed as active, the others as inactive; ? = inconclusive; · = not tested or not shown; [ ] = dose if it differs, or a comment. Potency is the fitted concentration of half-maximal effect.

SMILES | SARS PLP yeast | Sm TGR block
COc1ccc(N2CCN(C(=O)Cn3cnc4sc(C)c(S(=O)(=O)N5CCC(C)CC5)c4c3=O)CC2)cc1 | · | -2%
COc1ccc(C2CC(c3c(O)n(C4CCCCC4)c(=O)[nH]c3=O)=Nc3ccccc3S2)cc1 (stereo not drawn) | · | -4%
CN1CCCC(C(=O)c2ccc(-c3ccccc3)cc2)C1 (stereo not drawn) | 6% | -9%
Cc1nc(N2CCOCC2)c2c(C(=O)NCCc3ccccc3)c(C)oc2n1 | · | 3%
COc1ccc(-c2cc(OC(=O)c3ccc(F)cc3)c3c(C)oc(C)c3c(=O)c2)cc1OC | · | -35%
CCc1nc2cccnc2n1-c1ccc(CC(=O)Nc2ccccc2Cl)cc1 | · | -7%
CCOc1ccc(CC(=O)C2C(=O)CC(C)(C)CC2=O)cc1OCC | 1% | 13µM*
COc1ccc(CCNC(=O)CSc2nnc(-c3ccco3)c(-c3ccco3)n2)cc1OC | 3% | 2.2µM*
COCC(C)OC(=O)/C(C#N)=C\c1coc2ccc(C)cc2c1=O (stereo not drawn) | -12% | 18µM*
COc1cccc(-c2nc(CS(=O)(=O)CC(=O)N3CCN(c4ccccc4)CC3)c(C)o2)c1 | · | 3%
O=C(NC(=S)Nc1ccc(N2CCCCC2)cc1)c1ccco1 | -2% | 16µM*
O=C(/C=C/c1ccc(O)c(O)c1)c1ccccc1O | -3% | ?
CCOC(=O)C1CCN(C(=O)c2c(C)nn(-c3ccc(F)cc3)c2-n2cccc2)CC1 | · | -1%
Cc1ccccc1NC(=O)c1cc2c(-c3ccccc3)nn(-c3ccccc3)c2s1 | · | 9%
COc1cc(C(c2nnnn2C(C)(C)C)N2CCN(c3nc4ccccc4s3)CC2)ccc1O (stereo not drawn) | 0% | 0.35µM*
Cc1ccc(NC2=C(Cl)C(=O)OC2OC(=O)c2ccco2)cc1 (stereo not drawn) | 2% | 14µM*
O=C(CSc1ccc(-c2ccco2)nn1)NC1CCCCC1 | -2% | 8.9µM*
C(=C\c1ccccc1)/CSc1nnc(-c2cnccn2)n1Cc1ccco1 | -2% | 20µM*
Cc1nc2nc(SCC(=O)NCc3ccccc3)nn2c(C)c1Cc1ccccc1Cl | · | 6%
Cc1ccc(OCC(=O)Nc2ccccc2C(=O)OCc2cc(=O)n3ccsc3n2)cc1C | · | -4%
Cc1ccc2cc(C#N)c(SCC(=O)NCc3ccco3)nc2c1 | 7% | 35µM*
CCOc1ccc(NC(=O)CN2CCN(CC(=O)c3ccc(OC)c(OC)c3)CC2)cc1 | -4% | 32µM*
Cc1ccc(NCc2nnc(SCC(=O)NCc3ccco3)n2CC2CCCO2)cc1Cl (stereo not drawn) | -2% | 50µM*
Cc1cccc(OCC(=O)Nc2ccccc2OCc2cc(=O)n3ccccc3n2)c1 | · | 7%
C#CCn1cnc2c(cnn2-c2ccc(F)cc2)c1=O | · | 4%
SMILES | SARS PLP yeast | Sm TGR block
Cc1ccc(NC(=O)CSc2nnc(-c3cnccn3)n2Cc2ccco2)cc1 | -1% | 45µM*
COCCc1nn2c(=O)cc(COC(=O)COc3ccccc3C)nc2s1 | · | 0%
C1CC(CN2CCOCC2)CN(c2nc3nonc3nc2N2CCSCC2)C1 (stereo not drawn) | 1% | ?
c1coc(-c2nn3c(-c4ccco4)nnc3s2)c1 | -5% | 14µM*
Cc1cc2c(c(=O)o1)C1O[C@](c3ccsc3)(Cc3ccccc31)O2 | 4%[6.58 µM] | ?
CC(=O)C(C(C)=O)c1c(Cl)c(O)c(O)c2c(C(=O)c3ccccc3)coc12 | -7% | 2.5µM*
CCCCCOc1ccc(C(=O)CCN2CCOCC2)cc1 | -10% | 4µM*
O=C(CN1CCN(S(=O)(=O)c2ccc(F)cc2)CC1)c1ccc(O)c(O)c1 | 3% | 22µM*
CC(=O)Nc1cccc(NC(=O)CSc2ccc(-c3sc(-c4ccccc4)nc3C)nn2)c1 | · | 2%
CCOc1cc(S(=O)(=O)NCCc2c(C)[nH]c3ccc(C)cc23)ccc1Br | · | 4%
CCCCCC(=O)Nc1ccccc1N1CCN(c2ccccc2)CC1 | -16% | 1%
O=C(COC(=O)c1ccc([N+](=O)[O-])o1)Nc1cccc(S(=O)(=O)N2CCOCC2)c1 | 2% | ?
Cc1ccc(OCC(=O)Nc2ccccc2C(=O)OCc2cc(=O)n3c(C)csc3n2)cc1 | · | -4%
CS(=O)(=O)c1ccc(C(=O)NCCN2C(=O)S/C(=C\c3cccnc3)C2=O)cc1[N+](=O)[O-] | 1% | 8.9µM*
Cc1ccc(CNC(=O)CS(=O)(=O)Cc2nc(-c3ccccc3F)oc2C)cc1 | 6% | -42%
CCCN(CCC)C(=O)Cn1c(=O)n(-c2cccc(C)c2)c(=O)c2c1c1cc(OC)ccc1n2C | · | 3%
CCOc1ccc(-c2nn(CC(=O)NC3CCCC3)c3c2cnc2ccc(F)cc23)cc1 | · | 5%
Cc1ccc(CN(Cc2ccco2)C(=O)COc2ccc(Cl)cc2)o1 | · | -17%
CN(C)c1ccc(C(=O)/C=C/c2ccccc2)cc1 | -7% | 5%
Cc1cc(-c2ccc(C)c(S(=O)(=O)N3CCN(C(=O)c4ccco4)CC3)c2)on1 | 8% | 6%
COc1ccc(CN2CCNC(=O)C2CC(=O)O)c(OC)c1 (stereo not drawn) | 2% | 35µM*
COc1ccc(N2CCN(S(=O)(=O)c3ccc4c(c3)C(C(C)C)C(=O)N4)CC2)cc1 (stereo not drawn) | · | -14%
COc1ccc(CCNC(=O)CSc2ccc(-c3ccco3)nn2)cc1OC | -5% | 18µM*

Source: PubChem BioAssay (National Center for Advancing Translational Sciences (NCATS))
